Assay results: the supplement of paper PMC9694430
Structures can show the parent of a compound that is named as a salt.

How the values were obtained:
Assay in all cases: thermal shift delta Tm vs DMSO control; higher = stronger stabilization (binding)
Settings in all cases: 12.5 µM; protein concentration 2 µM
LOC_OS01G01410-cb001 = tested on: LOC_OS01G01410-cb001
How it was run: (§1)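 Thermal shift values come from differential scanning fluorimetry on purified rice kinase domains made in E. coli, with melting temperatures obtained from Boltzmann fits. Samples of 19.5 μl held 2 μM kinase, 100 mM potassium phosphate pH 7.5, 150 mM NaCl, 10% glycerol, 5 × SYPRO Orange and compound in DMSO, and were heated from 25°C to 95°C at 0.05°C/s. Each shift is a triplicate mean relative to the DMSO-only protein sample.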

LOC_OS01G02750-cb003 = tested on: LOC_OS01G02750-cb003
How it was run: as §1

LOC_OS01G10900-cb004 = tested on: LOC_OS01G10900-cb004
How it was run: as §1

LOC_OS01G13800-cb001 = tested on: LOC_OS01G13800-cb001
How it was run: as §1

LOC_OS01G14860-cb001 = tested on: LOC_OS01G14860-cb001
How it was run: as §1

LOC_OS01G21960-cb002 = tested on: LOC_OS01G21960-cb002
How it was run: as §1

LOC_OS01G39600-cb002 = tested on: LOC_OS01G39600-cb002
How it was run: as §1

LOC_OS01G48390-cb002 = tested on: LOC_OS01G48390-cb002
How it was run: as §1

LOC_OS01G51400-cb002 = tested on: LOC_OS01G51400-cb002
How it was run: as §1

LOC_OS01G52050-cb004 = tested on: T1, LOC_OS01G52050-cb004
T1 sequence (whole entry): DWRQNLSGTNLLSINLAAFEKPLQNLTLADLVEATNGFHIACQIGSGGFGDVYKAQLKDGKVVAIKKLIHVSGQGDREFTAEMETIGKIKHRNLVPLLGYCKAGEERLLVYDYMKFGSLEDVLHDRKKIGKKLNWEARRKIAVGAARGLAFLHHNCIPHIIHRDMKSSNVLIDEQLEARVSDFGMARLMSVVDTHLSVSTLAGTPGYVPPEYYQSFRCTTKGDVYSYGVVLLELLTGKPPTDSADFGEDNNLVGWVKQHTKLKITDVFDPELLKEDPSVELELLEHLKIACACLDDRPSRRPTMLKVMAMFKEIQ
How it was run: as §1

LOC_OS01G57100-cb003 = tested on: LOC_OS01G57100-cb003
How it was run: as §1

LOC_OS01G60330-cb001 = tested on: LOC_OS01G60330-cb001
How it was run: as §1

LOC_OS01G60700-cb002 = tested on: LOC_OS01G60700-cb002
How it was run: as §1

LOC_OS01G63280-cb003 = tested on: LOC_OS01G63280-cb003
How it was run: as §1

LOC_OS01G67340-cb003 = tested on: LOC_OS01G67340-cb003
How it was run: as §1

LOC_OS01G70970-cb002 = tested on: LOC_OS01G70970-cb002
How it was run: as §1

LOC_OS02G07810-cb001 = tested on: LOC_OS02G07810-cb001
How it was run: as §1

LOC_OS02G08530-cb003 = tested on: LOC_OS02G08530-cb003
How it was run: as §1

LOC_OS02G14120-cb001 = tested on: LOC_OS02G14120-cb001
How it was run: as §1

LOC_OS02G17970-cb001 = tested on: LOC_OS02G17970-cb001
How it was run: as §1
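Note: purified Escherichia coli-expressed rice kinase domain construct.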

| SMILES | thermal shift delta Tm (LOC_OS01G01410-cb001) [°C] | thermal shift delta Tm (LOC_OS01G02750-cb003) [°C] | thermal shift delta Tm (LOC_OS01G10900-cb004) [°C] | thermal shift delta Tm (LOC_OS01G13800-cb001) [°C] | thermal shift delta Tm (LOC_OS01G14860-cb001) [°C] | thermal shift delta Tm (LOC_OS01G21960-cb002) [°C] | thermal shift delta Tm (LOC_OS01G39600-cb002) [°C] | thermal shift delta Tm (LOC_OS01G48390-cb002) [°C] | thermal shift delta Tm (LOC_OS01G51400-cb002) [°C] | thermal shift delta Tm (LOC_OS01G52050-cb004) [°C] | thermal shift delta Tm (LOC_OS01G57100-cb003) [°C] | thermal shift delta Tm (LOC_OS01G60330-cb001) [°C] | thermal shift delta Tm (LOC_OS01G60700-cb002) [°C] | thermal shift delta Tm (LOC_OS01G63280-cb003) [°C] | thermal shift delta Tm (LOC_OS01G67340-cb003) [°C] | thermal shift delta Tm (LOC_OS01G70970-cb002) [°C] | thermal shift delta Tm (LOC_OS02G07810-cb001) [°C] | thermal shift delta Tm (LOC_OS02G08530-cb003) [°C] | thermal shift delta Tm (LOC_OS02G14120-cb001) [°C] | thermal shift delta Tm (LOC_OS02G17970-cb001) [°C] |
| --- | --- | --- | --- | --- | --- | --- | --- | --- | --- | --- | --- | --- | --- | --- | --- | --- | --- | --- | --- | --- |
| Cc1ccc(C(=O)Nc2ccc(CN3CCN(C)CC3)c(C(F)(F)F)c2)cc1C#Cc1cnc2[nH]ncc2c1 [GZD824 Dimesylate] | 4.32 | 3.52 | 5.49 | -0.24 | 6.49 | 1.24 | 22.8 | 2.71 | 0.45 | 3.71 | 1.83 | 4.46 | 1.12 | 16.6 | 2.51 | 5.22 | 0.8 | 3.54 | 4.33 | 0.61 |
| CN1CC[C@H](c2c(O)cc(O)c3c(=O)cc(-c4ccccc4Cl)oc23)[C@H](O)C1 [Flavopiridol HCl] | 0.19 | 0.76 | 0.17 | 0.42 | 4.95 | 1.89 | 1.02 | 0.58 | 0.54 | 1.03 | 1.91 | 1.31 | 0.43 | 1.03 | 0.26 | 1.67 | 1.12 | 2.13 | 2.4 | 0.78 |
| CC(C)[C@H](CO)Nc1nc(Nc2cccc(Cl)c2)c2ncn(C(C)C)c2n1 [Purvalanol A] | 1.58 | 3.04 | 0.07 | -0.49 | 1.34 | 2.18 | -0.08 | 2.56 | 0.45 | 5 | 2.77 | 5.05 | 0.1 | 0.46 | 3.08 | 3.68 | 0.09 | 4.08 | 1.7 | 0.39 |
| O=C(Nc1cc(C(F)(F)F)cc(C(F)(F)F)c1)c1cc(Cl)ccc1O | 1.21 | 2.23 | 0.29 | 1.37 | 1.05 | 1.13 | 3.34 | 1.1 | 0.99 | 1.75 | 1.44 | 1.34 | 2.1 | 1.28 | 0.01 | 0.57 | 2.75 | 1.42 | 0.39 | 2.43 |
| Cn1c(=O)c(Oc2ccc(F)cc2F)cc2cnc(NC(CCO)CCO)nc21 | 0.37 | 0.46 | 1.21 | 0.21 | 0.44 | 0.89 | 0.22 | -0.01 | -0.14 | 0.02 | 1.18 | 0.87 | 1.45 | 0.27 | 0.29 | 0.4 | 0.02 | 1.22 | 1.36 | 1 |
| C=CC(=O)N1CCN(CCCn2c(=O)c(-c3c(Cl)c(OC)cc(OC)c3Cl)cc3cnc(NC)nc32)CC1 | 0.19 | 0.26 | 0.4 | -0.37 | 0.42 | 0.28 | 0.11 | 0.23 | 0.12 | 0.46 | 1.48 | -0.24 | 0.2 | -0.06 | 0.02 | 0.17 | -0.82 | 0.53 | 0.67 | -0.31 |
| O=C1Nc2ccc(CN3C(=O)CSC3=O)cc2/C1=C/c1cc(CN2CCOCC2)c[nH]1 | 1.25 | 3.61 | 0.75 | 0.08 | 0.42 | 0.16 | 0.49 | 1.28 | 0.13 | 2.79 | 0.8 | 0.38 | 0.05 | 0.05 | 0.83 | 0.36 | -0.68 | 2.55 | 9.24 | -0.08 |
| CCc1cccc(CC)c1NC(=O)N1Cc2[nH]nc(NC(=O)c3ccc(N4CCN(C)CC4)cc3)c2C1 | 0.31 | 0.54 | 0.87 | -0.49 | 0.31 | 0.34 | 2.21 | 0.01 | 0 | 0.17 | 0.59 | 0.73 | 0.44 | 0.43 | -0.29 | 0.21 | 0.66 | 0.96 | 4.48 | 0.32 |
| Cc1[nH]c(/C=C2\C(=O)Nc3ccccc32)c(C)c1CCC(=O)O [Orantinib (TSU-68, SU6668)] | 4.79 | 1.43 | 0.18 | 0.08 | 1.9 | 2.76 | 6.8 | 1.34 | 0.2 | 3.61 | 2.5 | 12.6 | 0.82 | 0.57 | 1.81 | 4.33 | 1.32 | 4.91 | 7.18 | 0.78 |
| CC(C)(C)c1ccc(S(=O)(=O)/C=C/C#N)cc1 | -0.73 | -1.97 | -1.97 | 0.14 | -0.21 | 1.29 | -0.46 | 0.36 | 0.18 | -3.59 | 3.12 | -0.21 | 1.42 | -3.74 | 0.12 | -4.09 | 0.63 | 1.02 | -0.46 | 5.71 |
| Oc1ccc(Nc2nc(-c3ccc(Cl)cc3)cs2)cc1 | 1.11 | 3.1 | 0.5 | 0.46 | 1.41 | -0.09 | 4.96 | 1.3 | 1.51 | 3.09 | -1.22 | 2.57 | -0.25 | 3.13 | 0.86 | 1.06 | 0.81 | -0.94 | 0.14 | -0.04 |
| CCCCNc1ncc(-c2ccc(CN3CCOCC3)cn2)c(NC2CCC(O)CC2)n1 (stereo not given) | 3.51 | 2.08 | 0.31 | -0.02 | 1.13 | 1.41 | 0.62 | 1.38 | 0.2 | 2.9 | -0.33 | 8.95 | 0 | -0.12 | 1.86 | 5.72 | 0.1 | 1.9 | 5.78 | 0.44 |
